Reference: ChEMBL document CHEMBL4513216, “Probing the Open Global Health Chemical Diversity Library for Multistage-Active Starting Points for Next-Generation Antimalarials” (ACS Infect Dis, 2020)
Screen size: about 69,000 compounds; about 8,600 (12%) showed an effect of 50% or more. What follows is part of a selection rich in strong results, with near analogues and random picks from the rest.

test system: Plasmodium berghei; assay: Screen against P. berghei liver stage (PbLuc), transformed with Luciferase, at 10uM; format: functional, HepG2; details: tested at 10 uM

| SMILES | INHIBITION [%] |
| --- | --- |
| CCc1cnc(NCCS(=O)(=O)CC(C)C)nc1 | 53.7 |
| Cc1ccsc1C1CCCCCN1Cc1cn(C)nc1C (stereo not given) | 49 |
| CC(C)c1cc(N2CCC(NS(C)(=O)=O)C2)nc(C(C)C)n1 (stereo not given) | 49.6 |
| C=C(C)C(=O)N1CCC(C(=O)c2cc(C)cnc2N)CC1 | 68.8 |
| CCn1ncc2c1CCCC2NCc1ccccc1N1CCOCC1 (stereo not given) | 56.4 |
| CNCc1cnc(Nc2ccccc2)nc1 | 39.9 |
| Cc1cnn(CC2CCN(CC(O)c3ccccc3F)CC2)c1 (stereo not given) | -30.8 |
| O=C(NC1COC2(CCN(Cc3cccs3)CC2)C1)c1ccccn1 (stereo not given) | 20.9 |
| Cc1nsc(C(=O)NCCc2ccc(Cl)cc2)n1 | 20.9 |
| CC(C)Oc1ccc(C(=O)NCc2ccc3c(c2)CCCN3C)cn1 | 29.2 |
| O=C(NC1CCC(O)CC1)c1ccc2nc(-c3ccc(F)cc3)cn2c1 (stereo not given) | 35.5 |
| CCCn1ccnc1-c1nccn1CCC(N)=O | 29.8 |
| Cc1noc([C@@H]2C[C@H]3CN(C(=O)C4CCN(C)CC4)C[C@H]3O2)n1 | 28.7 |
| CCOCC(=O)N1CC[C@H]2O[C@@H](C)C[C@H]2C1 | 5.44 |
| c1nc2c(c(C3CC3)n1)CCN(CC1CCOC1)CC2 (stereo not given) | 13.6 |
| CCSc1ccc(C(=O)N2CCC3(CC2)[C@H](O)C[C@@H]3O)s1 | 16.7 |
| Cc1ncsc1C(=O)NCc1ccnc(OCC(F)(F)F)c1 | 73.05 |
| CC(C)c1nc(CN(C)C(=O)CCNC(=O)c2ccccc2F)no1 | 12.4 |
| CCc1noc(CN(C)Cc2cc(Br)ccc2OC)n1 | 30.9 |
| CC1CN(CCOc2cccc(C#N)c2)CCN1Cc1nccn1C (stereo not given) | -3.2 |
| O=C1CC(c2ccsc2)c2snc(C(=O)O)c2N1 (stereo not given) | 72.6 |
| COC(=O)[C@H](C)NC(=O)Cn1ccc2ccc(F)cc21 | 50.8 |

| SMILES | INHIBITION [%] |
| --- | --- |
| CC(=O)N(C)Cc1cccc(NC(=O)N(C)CCc2cccs2)c1 | -6.34 |
| O=C(c1cccnc1)N1CCC2(CCN(C(=O)N3CCCC3)CC2)C1 | 61.1 |
| CCCc1nc(C)c(C(=O)NCCN2CCCCC2)s1 | -21.9 |
| c1ccc(CN2CCC3(CC2)CN(c2ccccn2)CCO3)nc1 | -6.97 |
| O=C(CCn1ccc2ccc(Br)cc21)NCc1ccc(C(=O)O)cc1 | 15.1 |
| CNC(=O)c1cn2cc(-c3cccc(Cl)c3)n(CC=C(C)C)c(=O)c2n1 | 76.7 |
| CN1C(=N)NC(=O)/C1=C/c1ccc(-c2ccc(Br)cc2)o1 | 10.1 |
| O=C(Cc1ccccc1)N1CCn2cc(Cn3cncn3)nc2C1 | -28.7 |
| COc1ccc(-c2nc(C#N)c(N(C)C)o2)cc1S(=O)(=O)N(C)C | 12.8 |
| O=C(O)c1ccc2ccc(N3CCN(CC4CC4)CC3)n2c1 | 54.1 |
| CC(Nc1cccc2c1OCCO2)C(=O)NC(N)=O (stereo not given) | -45.2 |
| Cn1cc(C(=O)NC[C@@H]2OC[C@H]3CN(Cc4ccco4)CC[C@H]32)cn1 | -1.53 |
| COCC(=O)N1CCC2(CC1)C(=O)N(Cc1cccnc1)CCN2C | 43.2 |
| Cc1cccc(N2CCC3(CCN(C(=O)c4cccnc4)CC3)C2)n1 | 19.5 |
| Cc1c[nH]c(CN2CCCn3nc(CNS(C)(=O)=O)cc3C2)n1 | 66.6 |
| Cc1cc(-c2ccccc2C(=O)O)nc(C2CCCN2S(C)(=O)=O)n1 (stereo not given) | 12.8 |
| Cn1cccc1CN1CCC2(CCCN(C(=O)c3cccnc3)C2)CC1 | -43.1 |
| COCc1ccc(OC)c(CNC2CCCNC2=O)c1 (stereo not given) | -9.51 |
| CC(C)C(=O)N1CCCC(c2ncncc2-c2ccncc2)C1 (stereo not given) | 48.3 |
| FC(F)(F)COCCN1CCOC(Cn2cccn2)C1 (stereo not given) | 40 |
| c1cnc(N2CCO[C@H]3CN(CC4CCC4)C[C@H]32)cn1 | 62 |
| c1ccc(C2CCN(c3cncc(-n4cccn4)n3)CC2)cc1 | 85.1 |

| SMILES | INHIBITION [%] |
| --- | --- |
| Cc1nn(C)c2ncnc(NCC(O)CN3CCCCC3)c12 (stereo not given) | 7.3 |
| CC(C)c1nn(C)c(Cl)c1CNCc1ccc(N(C)C)nc1 | 18.85 |
| CC(=O)NCC(=O)N1CCN(Cc2cccnc2)c2ncccc2C1 | -14 |
| Cn1cc(CNC2CC3(CCN(S(C)(=O)=O)CC3)c3ccccc32)cn1 (stereo not given) | 44.8 |
| CCOc1cc(CNC(=O)C(C#N)c2nc(C)cs2)ccc1OC(F)F (stereo not given) | 42.8 |
| CNC(=O)Cc1n[nH]c(-c2cncc(Br)c2)n1 | -6.61 |
| CCOc1c(Br)cc(CNCCc2nnc3n2CCCCC3)cc1OC | 55.4 |
| CCn1cnc(NC(=O)N2CCCC(c3ccccc3)CC2)n1 (stereo not given) | 22.4 |
| Cc1nc(CCNC(=O)NCc2cccc(N(C)C)n2)cs1 | -24.3 |
| Cc1c[nH]nc1C1CCCCN1C(=O)CNS(C)(=O)=O (stereo not given) | 48.6 |
| Cc1nn(C)c(C)c1C1COCCN1C(=O)NC1CC1 (stereo not given) | 17.5 |
| CC(=O)N1CCN(C(=O)NC(C)Cn2ccnc2)CC1 (stereo not given) | 24.2 |
| CCCn1cc(C(=O)NCCC(=O)NC2CCCCC2)c(C)n1 | -5.12 |
| O=C(CN1C[C@@H]2CC[C@H]1CN(Cc1ccccn1)C2)NCc1cccs1 | 51.1 |
| Cc1nc(N(C)C)nc(N2CCC3(CC2)CNC(=O)O3)c1C | -12.1 |
| CS(=O)(=O)NCc1cn2c(n1)CN(C(=O)c1ccc[nH]1)CC2 | 27.3 |
| Cc1ccc(C(CCNCCCN(C)C)C2CCOC(C)(C)C2)cc1 (stereo not given) | 32.3 |
| Cc1cc(NCCNS(C)(=O)=O)nc2cc3c(cc12)CCC3 | -6.88 |
| CCC1CN(CC(=O)N2CCN(C(C)=O)CC2)CCN1CCOC (stereo not given) | 4.52 |
| Cn1c(CCNC(=O)Nc2cn[nH]c2)nc2ccc(F)cc21 | -5.52 |
| CC(O)c1cn(Cc2ccccc2)nn1 (stereo not given) | -1.84 |
| O=C(Nc1ccccc1)[C@H]1C[C@H]2CN(C(=O)Nc3ccccc3)C[C@@H]1O2 | 7.31 |

| SMILES | INHIBITION [%] |
| --- | --- |
| CC1=N[C@@]2(CC[C@@H]3CN(Cc4ccccc4F)C[C@@H]32)C(=O)N1C | 19.8 |
| CC(=O)c1nn(-c2ccccc2)c(C)c1C(C)=O | 10.6 |
| CN(C)C(=O)CN1CCCN(CC2CCOc3ccccc3C2)CC1 (stereo not given) | 75.2 |
| COc1ccc(C2CCN(CCCC#N)CC2)cc1 | 63.5 |
| c1cnc(N2CCO[C@H]3CN(CC4CCOC4)C[C@H]32)cn1 (stereo not given in full) | 44.8 |
| Cc1noc(C2CN(S(C)(=O)=O)Cc3ccnn3C2)n1 (stereo not given) | 50.7 |
| O=C(O)c1cccc(CN2CCC(c3ccnc4ccnn34)CC2)c1 | 28 |
| Cc1nc(CN2C(=O)CC[C@@H]3[C@H]2CCN3C(=O)NC2CC2)cs1 | 38.7 |
| CC(C)n1cc(CN2CCCN(C(=O)c3ccco3)CC2)cn1 | 25.1 |
| Cc1c(C(=O)N2CCC(c3nc(C)n4ccsc34)CC2)cnn1C | 42.6 |
| c1csc(-c2nc(CN3CCOC(Cn4cncn4)C3)cs2)c1 (stereo not given) | 40.9 |
| O=C(c1ccc(COc2ccccc2Cl)o1)N1N=CCC1(O)C(F)(F)F (stereo not given) | 4.66 |
| Cc1cc(CN2CCN(c3ccnc(-c4ccccc4)n3)CC2)no1 | 2.29 |
| Cc1nsc(C(=O)NCCc2ccc(F)cc2)n1 | -10.6 |
| CCn1nnc(NCc2ccccc2OCc2ccc(Cl)cc2)n1 | -3.5 |
| COc1ccc(C(=O)NCCCOC(C)c2ccccc2)c(OC)c1 (stereo not given) | 84.4 |
| Cc1nc(NC(=O)C(C)N(C)Cc2ccc3c(c2)OCO3)sc1C (stereo not given) | 46.3 |
| c1ccc(CCc2n[nH]c(C3CCC3)n2)cc1 | -31.9 |
| NC(=O)c1ccc(OCCCN2CCC3(CC2)OCCCC3O)cc1 (stereo not given) | 47.6 |
| COCCc1noc(C2CCCN(c3nc(N)nc4c3CCCC4)C2)n1 (stereo not given) | 65.2 |
| CC(=O)N1CCC2(CCCN2Cc2cnn(C)c2)CC1 | -26 |
| CCCc1nnc(NC(C)c2ccc3c(c2)OCCO3)o1 (stereo not given) | 53.9 |

| SMILES | INHIBITION [%] |
| --- | --- |
| Cc1ccc(CNc2n[nH]c(C)n2)cc1 | 46.6 |
| CCc1n[nH]c(C2CN(C(=O)c3nc(C)n4ccccc34)CCO2)n1 (stereo not given) | 17.8 |
| CC(=O)N1CCC(c2nn(C)c3nccnc23)C1 (stereo not given) | -2.11 |
| CCc1ccc(C(=O)NCc2cccc(S(=O)(=O)NC)c2)o1 | -14 |
| O=C(O)CSC1CCc2ccccc2NC1=O (stereo not given) | 18.4 |
| Cc1cnc(-c2nc(O)c3c(n2)CN(C(=O)C2CC2)CC3)cn1 | 9.98 |
| CCSc1ncc(CN2C[C@@H]3CC[C@H]2CN(C2CCOCC2)C3)cn1 | 48.5 |
| COc1cc2c(cc1CNC(=O)Cc1cc(C)on1)OC(C)C2 (stereo not given) | 47.4 |
| Cc1n[nH]c(C2CN(C(=O)c3csnn3)CCO2)n1 (stereo not given) | 35.1 |
| Cc1nc(C)c(C(=O)Nc2cccc(CN3CCC(CO)CC3)c2)o1 | 61.8 |
| CN1CCN(CC2CC2)C(=O)C12CCN(C(=O)CC(F)(F)F)CC2 | -14.2 |
| CCn1c(C)cc(C(=O)N2CCC(Nc3ccc(C)nn3)CC2)c1C | 32.9 |
| Cc1ccc2c(n1)N(C)CCN(Cc1cnn(C)c1)C2 | 49.4 |
| Cc1cnn(CC2CCCN2Cc2noc(CC(C)C)n2)c1 (stereo not given) | 17.4 |
| O=C1CCN(C(=O)NCc2ccccc2Oc2ccccc2)CCN1 | 11.4 |
| CC(=O)NC1CCCc2c1[nH]c1ccc(F)cc21 (stereo not given) | 62.4 |
| CC(C)(C)S(=O)(=O)c1ccc(N2CCC(n3cccn3)CC2)cn1 | -8.66 |
| CC(=O)N1CCN(c2cc(C3CN(C(C)=O)CCO3)nc(C)n2)CC1 (stereo not given) | 29.2 |
| CC(C)N1C(=O)CO[C@H]2CCN(C(=O)c3ccc4c(c3)CCC4)CC[C@@H]21 | 20.105 |
| O=C(C[C@@H]1COC[C@H]2CN(Cc3cccnc3)C[C@@H]12)NCC1CC1 | 54.4 |
| CCCn1ccnc1CN1CC[C@@H](NC(=O)c2cccnc2)[C@H](O)C1 | 12.9 |
| COCC1COCCC12CCN(Cc1nccs1)CC2 (stereo not given) | 22.6 |
